In PubChem BioAssay:
Inconclusive results are not listed. Activity calls are given as the source filed them. Unless noted, cut-off not given; nearly all actives show AC50 up to about 26 µM.

How the values were obtained:
[1] = growth inhibition of DIPG glioma cells, dose response, cell-based, SU-DIPG-XVII, MIPE5.0, CellTiter-Glo, qHTS (AID 1347060); conditions: SU-DIPG-XVII viability, CellTiter-Glo ATP luminescence;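 on AC50: cells exposed to compound for 48 hours before viability readout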
[2] = growth inhibition of DIPG glioma cells, dose response, cell-based, JHH-DIPG-1, MIPE4.0, CellTiter-Glo, qHTS (AID 1347062; cut-off not given, nearly all actives have AC50 up to about 27 µM); conditions: JHH-DIPG-1 viability, CellTiter-Glo ATP luminescence
[3] = growth inhibition of DIPG glioma cells, dose response, cell-based, SU-DIPG-XIII, MIPE5.0, CellTiter-Glo, qHTS (AID 1347064; cut-off not given, nearly all actives have AC50 up to about 23 µM;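 on AC50: cells exposed to compound for 48 hours before the viability read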); conditions: SU-DIPG-XIII viability, CellTiter-Glo ATP luminescence
[4] = SU-DIPG-VI glioma cell viability, MIPE4.0 library, CellTiter-Glo luminescence, qHTS (AID 1347066; cut-off not given, nearly all actives have AC50 up to about 30 µM;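 further: cells exposed to compound for 48 hours before readout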); conditions: CellTiter-Glo ATP luminescence
[5] = JHH-DIPG-1 glioma cell viability, MIPE5.0 library, CellTiter-Glo luminescence, qHTS (AID 1347067); conditions: JHH-DIPG-1 glioma viability, CellTiter-Glo ATP luminescence;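 further: cells exposed to compound for 48 hours before readout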
[6] = SU-DIPG-XXV glioma cell viability, MIPE5.0 library, qHTS (AID 1347068; cut-off not given, nearly all actives have IC50 up to about 30 µM;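 on IC50: cells exposed to compound for 48 hours before viability readout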)
[7] = sensitizers of A549 cells to miR-34 induction, primary screen, imaging, A549 dox-inducible miR-34, nuclei and caspase counts (AID 1347080;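 active means compounds whose cell count with miR-34 switched on is under 0.7 times the count with it off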); conditions: A549 miR-34 inducible, Hoechst nuclei count, 48 h
[8] = survival rescue of mitochondrial mutant cells in low glucose, primary screen, MELAS cybrids, Rieske KO mouse fibroblasts, CellTiter-Glo (AID 1508586;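 active means mean z-score across replicates of 1.96 or higher in either the MELAS or the Rieske mutant cell line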;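 further: z relative to plate mean and SD of compound and empty wells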)
[9] = viability loss in pontine glioma line – cell-based, SU-DIPG-XXV, MIPE5.0, CellTiter-Glo, qHTS, dose response (AID 1347065); conditions: CellTiter-Glo ATP luminescence;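 further: cells exposed to compound for 48 hours before ATP readout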
[10] = modifiers of HSF1 nuclear foci, imaging, Selleck Cancer Library (AID 1347162; in the data active means plate-normalised HSF1 focus index below about 0.46); conditions: human cells, at 10 µM; SSMD: measured here: HSF1 foci SSMD mean; cell count: measured here: cell number; plate-normalised HSF1 focus index: stronger effect = lower value
[11] = growth inhibition of DIPG glioma cells, dose response, cell-based, SU-DIPG-IV, MIPE4.0, CellTiter-Glo, qHTS (AID 1347063; cut-off not given, nearly all actives have AC50 up to about 30 µM;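 further: compound exposure lasted 48 hours before the viability readout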); conditions: SU-DIPG-IV viability, CellTiter-Glo ATP luminescence
[12] = stronger effect = lower value, cell number ratio, induced over uninduced
[13] = measured here: relative caspase fold change +Dox/-Dox
[14] = measured here: total cells with miR-34 induction, stronger effect = lower value
[15] = measured here: total cells without miR-34 induction
[16] = MELAS cybrid survival, CellTiter-Glo 48 h, stronger effect = higher value
[17] = Rieske KO mouse fibroblast survival, CellTiter-Glo 72 h

O=c1ncn2nc(Sc3ccc(F)cc3F)ccc2c1-c1c(Cl)cccc1Cl
6460: cell count [7, 14]
7250: cell count [7, 15]
1.87: fold change [7, 13]
inactive: outcome [1] | outcome [2] | outcome [3] | outcome [4] | outcome [5] | outcome [6] | fold change [7, 12] 0.89 | z-score [8, 16] -0.528
1.18: z-score [8, 17]

CCOc1cc(/C=C2/C(=O)N(c3ccccc3)N=C2C)cc(Cl)c1OCC(=O)OC
1.24: SSMD [10]
inactive: outcome [1] | outcome [2] | outcome [9] | outcome [5] | outcome [6] | plate-normalised HSF1 focus index [10] 1.07
6670: cell count [10]

Cc1cc(Nc2cc(CN3CCOCC3)c3nc(C)c(Cc4ccc(Cl)cc4F)n3n2)n[nH]1
-1.27: z-score [8, 17]
982: cell count [7, 15]
inactive: fold change [7, 12] 1.46 | z-score [8, 16] -0.366
0.647: fold change [7, 13]
1440: cell count [7, 14]
active: AC50 [1] 1.32 µM | AC50 [11] 11.8 µM | AC50 [3] 10.5 µM | AC50 [9] 1.18 µM | AC50 [4] 23.5 µM | AC50 [5] 3.32 µM | IC50 [6] 8.33 µM

CC1=C[C@@H]2[C@H]([C@@H](O)C[C@@]3(C)[C@H]2C[C@@H](C)[C@]3(O)C(=O)CO)[C@@]2(C)Cc3cnn(-c4ccccc4)c3C=C12
active: AC50 [1] 5.25 µM | AC50 [11] 3.72 µM | AC50 [3] 9.34 µM | AC50 [9] 7.42 µM | AC50 [5] 11.8 µM | IC50 [6] 16.6 µM

CCN(CC)CCCCNc1ncc2c(n1)N(C)C(=O)N(c1c(Cl)c(OC)cc(OC)c1Cl)C2
active: AC50 [1] 0.59 µM | AC50 [11] 18.7 µM | AC50 [3] 0.263 µM | AC50 [9] 0.372 µM | IC50 [6] 7.42 µM

CC(N[C@H]1CCCC[C@@H]1NC(=O)c1ccc(Cl)cc1)c1cccc2ccccc12 (some centres not stated)
active: AC50 [1] 8.33 µM | AC50 [11] 0.148 µM | AC50 [3] 7.42 µM | AC50 [9] 8.33 µM | AC50 [5] 9.34 µM | IC50 [6] 16.6 µM

CC(=O)O/N=C1/C(c2c(O)[nH]c3cc(Br)ccc23)=Nc2ccccc21
active: AC50 [1] 8.33 µM | AC50 [11] 1.48 µM | AC50 [3] 20.9 µM | AC50 [9] 7.42 µM | AC50 [5] 29.5 µM | IC50 [6] 9.34 µM

O[C@@H](COc1cccc2ncccc12)CN1CCN(C2c3ccccc3[C@@H]3[C@H](c4ccccc42)C3(F)F)CC1 (some centres not stated)
active: AC50 [1] 20.9 µM | AC50 [11] 16.6 µM | AC50 [3] 23.5 µM | AC50 [9] 13.2 µM | AC50 [5] 23.5 µM | IC50 [6] 18.6 µM

COc1c(OCCCN2CCOCC2)ccc2c3n(c(=NC(=O)c4cnc(N)nc4)nc12)CCN3
active: AC50 [1] 0.27 µM | AC50 [11] 0.102 µM | AC50 [3] 0.27 µM | AC50 [9] 0.0959 µM | AC50 [4] 0.0457 µM | AC50 [5] 0.191 µM | IC50 [6] 0.382 µM

CC(C)c1cc(C(C)C)c(CC(=O)NS(=O)(=O)Oc2c(C(C)C)cccc2C(C)C)c(C(C)C)c1
active: AC50 [1] 10.5 µM | AC50 [11] 20.9 µM | AC50 [3] 13.2 µM | AC50 [9] 9.34 µM | AC50 [4] 10.5 µM | AC50 [5] 11.8 µM | IC50 [6] 8.33 µM
0.65: fold change [7, 13]
5220: cell count [7, 15]
5000: cell count [7, 14]
0.969: z-score [8, 17]
inactive: fold change [7, 12] 0.956 | z-score [8, 16] -0.406
